Experimental data: PubChem BioAssay (Tox21)
Results filed as inconclusive are left out. Active and inactive are the calls of the source. Unless noted, calls follow the shape of the dose curve; as a rule, active = well fitted curve in the direction sought with a large enough effect in the repeat runs; inconclusive = weak or mixed curves; inactive = no such curve, though single readings can be large; an effect the other way counts as inactive or inconclusive.

Tests used:
[1] = qHTS assay to identify small molecule agonists of the sonic hedgehog signaling (Shh) pathway (AID 1259368; calls by dose curve;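 also: NIH/3T3-derived 3T3Gli1-Luc cells carrying a stable Gli1-driven firefly luciferase reporter; series mostly up to about 92 µM; nearly all actives have a fitted effect of over 15% in size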)
How it was run: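 Luminescence was read after 30 min at room temperature with luciferase reagent. Before that, 3T3Gli1-Luc cells (NIH/3T3 clone, stable Gli1-Luc reporter; 2,000/well) were exposed to compounds for 24 hr at 37C, 5% CO2, compounds being added 4 hr post-plating.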

[2] = target: Estrogen receptor beta (Homo sapiens) (UniProt Q92731); assay: qHTS assay to identify small molecule agonists of the estrogen receptor beta (ER-beta) signaling pathway (AID 1259377; active = well fitted activation curve with a large enough effect in the signal ratio in the repeat runs, not every such curve was filed as active; the % refers to the signal ratio)
How it was run: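 A UAS-controlled beta-lactamase reporter in ER-beta-UAS-bla HEK293T cells reports receptor activation. Compounds act for 16 hr at 37C in 2% charcoal-stripped serum, and a FRET substrate is read by fluorescence after 2 hours.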

[3] = target: Estrogen receptor beta (Homo sapiens) (UniProt Q92731); assay: qHTS assay to identify small molecule antagonists of the estrogen receptor beta (ER-beta) signaling pathway (AID 1259378; active = well fitted inhibition curve with a large enough effect in the signal ratio in the repeat runs, not every such curve was filed as active; the % refers to the signal ratio)
How it was run: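 ER-beta-UAS-bla HEK293T cells in 2% charcoal-stripped FBS medium treated with compound plus 1nM final 17-beta-estradiol for 16 hr at 37C. Beta-lactamase reporter read by FRET substrate fluorescence after 2 hours at room temperature.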

[4] = qHTS assay to identify small molecule agonists of the androgen receptor (AR) signaling pathway in the presence of an antagonist - cell viability counter screen (AID 1259379);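 also: MDA-kb2 human breast cancer cells carrying an MMTV luciferase reporter; series mostly up to about 92 µM; nearly all actives have a fitted effect of over 25% in size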
How it was run: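 Cytotoxicity counter-screen run in the same wells as the nilutamide-challenged (3.0 µM final) AR agonist assay in MDA-kb2 cells. Compounds tested at 15 concentrations for 16 h, 37 °C without CO2; CellTiter-Fluor fluorescence read.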

[5] = qHTS assay to identify small molecule agonists of the estrogen receptor beta (ER-beta) signaling pathway - cell viability counter screen (AID 1259380); also: nearly all actives have a fitted effect of over 30% in size
How it was run: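 Cell viability counter screen: CellTiter-Glo luminescence (30 min, room temperature) measured in the same wells as the beta-lactamase readout, after 16 hr compound exposure at 37C of ER-beta-bla HEK293T cells in 2% charcoal-stripped FBS medium.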

[6] = target: Estrogen receptor (Homo sapiens) (UniProt P03372); assay: qHTS assay to identify small molecule agonists of the estrogen receptor alpha (ER-alpha) signaling pathway in the presence of an antagonist (AID 1259383; calls by dose curve; also: top concentration of the series differs between compounds; nearly all actives have a fitted effect of over 15% in size)
How it was run: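 Agonist-mode confirmation run in the presence of 10.0nM (final) ICI-182,780 antagonist. The reporter was ERE-driven luciferase in VM7Luc4E2 cells, grown in charcoal-stripped serum. Cells were exposed to 15-concentration compound series for 22hr, then ONE-Glo luminescence was read.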

[7] = qHTS assay to identify small molecule agonists or antagonists of the thyroid stimulating hormone receptor (TSHR) signaling pathway - wild type cell line counter screen (AID 1259384; calls by dose curve)
How it was run: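 Wild-type Hek293 cells, 800/well, 18 h at 37C, then compound with Ro20-1724 for 30 min RT. cAMP by HTRF (cAMP-d2/anti-cAMP cryptate), 1 h RT, fluorescence read. 15 concentrations, triplicates.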

[8] = target: Thyrotropin receptor (Homo sapiens) (UniProt P16473); assay: qHTS assay to identify small molecule antagonists of the thyroid stimulating hormone receptor (TSHR) signaling pathway (AID 1259385; calls by dose curve; also: nearly all actives have a fitted effect of over 20% in size)
How it was run: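 TSHR-HEK293 cells (800/well) plated 18 h, then compounds with Ro20-1724 and TSH at 1.5 ng/mL final, 30 min at room temperature. cAMP quantified by HTRF (cAMP-d2/anti-cAMP-cryptate, 1 h); 15 concentrations in triplicate.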

[9] = qHTS assay to identify small molecule agonists of the estrogen receptor alpha (ER-alpha) signaling pathway in the presence of an antagonist - cell viability counter screen (AID 1259386); also: series mostly up to about 92 µM; nearly all actives have a fitted effect of over 30% in size
How it was run: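 Compounds tested at 15 concentrations for 22 h at 37C alongside 10.0nM (final) ICI-182,780 antagonist, in VM7Luc4E2 cells grown in phenol red-free, charcoal-stripped medium. Viability read by CellTiter-Fluor fluorescence after 1 h reagent incubation.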

[10] = target: Progesterone receptor (Homo sapiens) (UniProt P06401); assay: qHTS assay to identify small molecule agonists of the progesterone receptor (PR) signaling pathway (AID 1346784; calls by dose curve; also: nearly all actives have a fitted effect of over 30% in size)
How it was run: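 Agonist mode, quantitative HTS format in a HEK 293T line expressing a UAS-controlled beta-lactamase reporter; 16 hr compound exposure at 37C in 2% charcoal-stripped FBS, then LiveBLAzer B/G FRET fluorescence.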

[11] = target: Progesterone receptor (Homo sapiens) (UniProt P06401); assay: qHTS assay to identify small molecule antagonists of the progesterone receptor (PR) signaling pathway (AID 1346795; active = well fitted inhibition curve with a large enough effect in the signal ratio in the repeat runs, not every such curve was filed as active; the % refers to the signal ratio)
How it was run: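 HEK293T PR-UAS-bla reporter cells in charcoal-stripped serum (2%) received compound after a 6 hr settling period, followed by R5020 agonist at 1 nM final; 16 hr incubation preceded the FRET substrate step and fluorescence measurement.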

[12] = qHTS assay to identify small molecule antagonists of the progesterone receptor (PR) signaling pathway - cell viability counter screen (AID 1346798); also: series mostly up to about 92 µM; nearly all actives have a fitted effect of over 50% in size
How it was run: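 Same-well multiplex: after 16 hr at 37C with compound and R5020 stimulation, HEK293T cells carrying a UAS-bla reporter received LiveBLAzer substrate (2 hr RT), then CellTiter-Glo (30 min RT) for luminescent viability.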

[13] = qHTS assay to identify small molecule agonists of the progesterone receptor (PR) signaling pathway - cell viability counter screen (AID 1346799; calls by dose curve; also: nearly all actives have a fitted effect of over 45% in size)
How it was run: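 Counter screen for cytotoxicity: compound-treated PR-UAS-bla HEK293T cells (16 hr, 37C, 5% CO2) were assayed with CellTiter-Glo, luminescence measured after 30 min at room temperature.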

[14] = qHTS assay to identify small molecule antagonists of the TGF-beta/Smad signaling pathway - cell viability counter screen (AID 1346824); also: nearly all actives have a fitted effect of over 50% in size
How it was run: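 SBE-bla HEK 293T cells, incubated overnight, then compound plus 0.25 ng/mL TGF-beta1 (stock added) for 5 hr at 37 C. Viability was read in the same wells by CellTiter-Glo luminescence after 30 min at room temperature.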

[15] = qHTS assay to identify small molecule agonists of the TGF-beta/Smad signaling pathway - cell viability counter screen (AID 1346829); also: top concentration of the series differs between compounds; nearly all actives have a fitted effect of over 45% in size
How it was run: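 CellTiter-Glo luminescence readout; SBE-bla HEK 293T cells, overnight plating, compound 5 hr at 37 C/5% CO2, then bla substrate 2 hr RT, then CellTiter-Glo 30 min RT.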

[16] = qHTS assay to identify small molecule agonists of the TGF-beta/Smad signaling pathway (AID 1346859; active = well fitted activation curve with a large enough effect in the signal ratio in the repeat runs, not every such curve was filed as active; the % refers to the signal ratio; also: series mostly up to about 77 µM)
How it was run: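 Smad-responsive beta-lactamase reporter cells (HEK 293T) received compounds from DMSO stocks after overnight attachment, were incubated 5 hr, then treated 2 hr with FRET substrate before dual-emission fluorescence measurement (405 nm excitation).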

[17] = target: Thyrotropin-releasing hormone receptor (Homo sapiens) (UniProt P34981); assay: qHTS assay to identify small molecule antagonists of the thyrotropin-releasing hormone receptor (TRHR) signaling pathway (AID 1346877; active = well fitted inhibition curve with a large enough effect in the repeat runs, not every such curve was filed as active; also: series mostly up to about 51 µM)
How it was run: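 Antagonist mode: after a 5 min room-temperature compound exposure, cells were stimulated with 1 nM (final) TRH. Dye-loaded TRHR-HEK293 cells were used, and calcium-dependent fluorescence was followed for 3 min, with 15-point titrations run in triplicate.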

[18] = qHTS assay to identify small molecule antagonists of the estrogen receptor beta (ER-beta) signaling pathway - cell viability counter screen (AID 1259382); also: series mostly up to about 92 µM; nearly all actives have a fitted effect of over 55% in size
How it was run: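 Cytotoxicity was measured in the same wells by CellTiter-Glo luminescence after 30 min at room temperature. Cells were ER-beta-bla HEK293T in charcoal-stripped serum, given compound together with 1 nM E2 and incubated 16 h at 37C.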

[19] = target: Androgen receptor (Homo sapiens) (UniProt P10275); assay: qHTS assay to identify small molecule agonists of the androgen receptor (AR) signaling pathway in the presence of an antagonist (AID 1259381; calls by dose curve; also: nearly all actives have a fitted effect of over 15% in size)
How it was run: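 Agonist-mode confirmation run against 3.0 uM final nilutamide: compounds titrated at 15 concentrations onto MDA-kb2 MMTV-luciferase reporter cells. Luminescence measured with ONE-Glo following 16 hr incubation, 37C, 0% CO2.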

Measured: Potency

Sequence of Thyrotropin receptor (Homo sapiens) (P16473 whole entry, looked up): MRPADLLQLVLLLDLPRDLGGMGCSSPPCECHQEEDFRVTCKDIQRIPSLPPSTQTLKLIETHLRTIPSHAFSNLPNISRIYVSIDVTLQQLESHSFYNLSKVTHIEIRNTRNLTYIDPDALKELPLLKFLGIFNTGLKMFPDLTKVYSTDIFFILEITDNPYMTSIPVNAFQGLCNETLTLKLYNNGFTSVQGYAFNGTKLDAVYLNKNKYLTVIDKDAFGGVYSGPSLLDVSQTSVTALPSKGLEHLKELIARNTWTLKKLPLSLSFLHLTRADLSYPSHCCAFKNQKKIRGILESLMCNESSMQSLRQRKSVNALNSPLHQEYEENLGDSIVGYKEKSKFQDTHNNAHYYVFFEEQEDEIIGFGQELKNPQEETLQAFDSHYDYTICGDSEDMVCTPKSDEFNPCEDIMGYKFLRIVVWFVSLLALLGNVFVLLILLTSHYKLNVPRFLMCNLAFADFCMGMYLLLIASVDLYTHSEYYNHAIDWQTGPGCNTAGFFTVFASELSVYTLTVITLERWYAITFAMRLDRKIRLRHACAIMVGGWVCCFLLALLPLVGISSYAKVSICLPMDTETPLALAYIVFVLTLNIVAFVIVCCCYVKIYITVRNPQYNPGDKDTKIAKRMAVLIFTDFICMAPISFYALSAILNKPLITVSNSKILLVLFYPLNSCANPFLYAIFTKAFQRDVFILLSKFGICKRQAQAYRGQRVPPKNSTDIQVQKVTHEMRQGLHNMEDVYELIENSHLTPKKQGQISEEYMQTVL
Sequence of Estrogen receptor beta (Homo sapiens) (Q92731 whole entry, looked up): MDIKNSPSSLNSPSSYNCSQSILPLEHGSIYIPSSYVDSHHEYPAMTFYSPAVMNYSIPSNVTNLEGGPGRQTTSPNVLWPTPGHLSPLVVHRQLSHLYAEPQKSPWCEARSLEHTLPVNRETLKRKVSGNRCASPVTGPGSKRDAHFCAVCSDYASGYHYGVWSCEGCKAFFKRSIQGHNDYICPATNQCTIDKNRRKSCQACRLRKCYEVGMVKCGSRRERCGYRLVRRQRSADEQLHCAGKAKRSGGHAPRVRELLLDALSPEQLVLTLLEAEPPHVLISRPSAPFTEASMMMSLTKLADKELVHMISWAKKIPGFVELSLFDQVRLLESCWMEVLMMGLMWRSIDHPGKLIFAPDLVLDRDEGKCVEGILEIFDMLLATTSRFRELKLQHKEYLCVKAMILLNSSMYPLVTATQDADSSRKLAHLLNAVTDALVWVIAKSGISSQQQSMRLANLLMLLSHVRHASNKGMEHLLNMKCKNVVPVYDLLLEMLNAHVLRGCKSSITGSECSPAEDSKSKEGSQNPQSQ
Sequence of Estrogen receptor (Homo sapiens) (P03372 whole entry, looked up): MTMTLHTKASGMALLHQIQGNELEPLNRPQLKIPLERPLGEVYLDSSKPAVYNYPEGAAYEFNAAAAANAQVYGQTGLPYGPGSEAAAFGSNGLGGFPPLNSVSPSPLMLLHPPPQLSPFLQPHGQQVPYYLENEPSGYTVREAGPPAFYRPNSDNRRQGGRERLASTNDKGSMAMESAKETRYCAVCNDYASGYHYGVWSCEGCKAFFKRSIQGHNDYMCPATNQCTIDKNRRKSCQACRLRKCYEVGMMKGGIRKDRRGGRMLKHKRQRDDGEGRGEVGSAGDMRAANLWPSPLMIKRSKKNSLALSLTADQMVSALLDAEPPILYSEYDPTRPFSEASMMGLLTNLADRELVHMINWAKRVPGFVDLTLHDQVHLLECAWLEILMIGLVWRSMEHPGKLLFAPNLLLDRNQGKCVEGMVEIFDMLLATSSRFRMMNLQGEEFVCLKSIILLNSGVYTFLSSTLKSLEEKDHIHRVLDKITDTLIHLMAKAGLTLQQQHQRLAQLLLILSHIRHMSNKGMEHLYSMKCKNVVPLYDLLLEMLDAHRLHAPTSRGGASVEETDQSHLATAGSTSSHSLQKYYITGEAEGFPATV
Sequence of Thyrotropin-releasing hormone receptor (Homo sapiens) (P34981 whole entry, looked up): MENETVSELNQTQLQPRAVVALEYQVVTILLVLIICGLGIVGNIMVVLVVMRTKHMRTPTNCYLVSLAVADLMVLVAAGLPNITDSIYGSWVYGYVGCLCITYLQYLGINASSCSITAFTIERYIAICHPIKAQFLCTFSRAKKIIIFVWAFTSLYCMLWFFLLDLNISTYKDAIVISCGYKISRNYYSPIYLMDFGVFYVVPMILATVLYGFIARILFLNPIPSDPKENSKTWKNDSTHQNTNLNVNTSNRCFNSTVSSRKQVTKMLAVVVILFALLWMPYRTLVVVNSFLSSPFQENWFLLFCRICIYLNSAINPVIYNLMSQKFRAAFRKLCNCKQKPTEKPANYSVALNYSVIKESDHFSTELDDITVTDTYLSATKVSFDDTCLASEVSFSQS
Sequence of Progesterone receptor (Homo sapiens) (P06401 whole entry, looked up): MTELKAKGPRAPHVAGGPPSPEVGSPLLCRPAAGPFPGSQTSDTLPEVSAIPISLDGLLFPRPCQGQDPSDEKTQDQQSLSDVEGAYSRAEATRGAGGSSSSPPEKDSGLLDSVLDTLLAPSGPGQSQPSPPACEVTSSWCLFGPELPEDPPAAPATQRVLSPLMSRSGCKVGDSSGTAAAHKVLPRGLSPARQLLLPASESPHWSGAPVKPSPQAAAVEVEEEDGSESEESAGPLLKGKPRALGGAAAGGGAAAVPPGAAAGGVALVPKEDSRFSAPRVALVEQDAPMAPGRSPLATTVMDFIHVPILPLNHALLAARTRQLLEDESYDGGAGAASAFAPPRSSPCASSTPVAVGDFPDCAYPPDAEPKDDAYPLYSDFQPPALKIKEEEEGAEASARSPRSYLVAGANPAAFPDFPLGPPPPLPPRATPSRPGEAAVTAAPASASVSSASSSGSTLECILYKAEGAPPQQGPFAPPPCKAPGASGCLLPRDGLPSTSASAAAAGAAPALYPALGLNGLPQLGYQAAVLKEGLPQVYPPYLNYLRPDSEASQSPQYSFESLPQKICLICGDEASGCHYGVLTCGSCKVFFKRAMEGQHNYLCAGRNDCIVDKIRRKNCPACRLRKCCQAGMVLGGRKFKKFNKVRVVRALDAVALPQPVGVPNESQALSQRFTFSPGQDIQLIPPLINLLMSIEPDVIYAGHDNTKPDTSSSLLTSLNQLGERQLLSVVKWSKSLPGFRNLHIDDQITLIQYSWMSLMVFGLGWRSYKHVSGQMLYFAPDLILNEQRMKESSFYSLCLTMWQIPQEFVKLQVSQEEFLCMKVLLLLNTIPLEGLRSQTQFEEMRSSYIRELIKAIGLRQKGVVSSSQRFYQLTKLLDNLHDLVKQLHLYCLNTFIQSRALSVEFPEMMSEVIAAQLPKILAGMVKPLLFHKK
Sequence of Androgen receptor (Homo sapiens) (P10275 whole entry, looked up): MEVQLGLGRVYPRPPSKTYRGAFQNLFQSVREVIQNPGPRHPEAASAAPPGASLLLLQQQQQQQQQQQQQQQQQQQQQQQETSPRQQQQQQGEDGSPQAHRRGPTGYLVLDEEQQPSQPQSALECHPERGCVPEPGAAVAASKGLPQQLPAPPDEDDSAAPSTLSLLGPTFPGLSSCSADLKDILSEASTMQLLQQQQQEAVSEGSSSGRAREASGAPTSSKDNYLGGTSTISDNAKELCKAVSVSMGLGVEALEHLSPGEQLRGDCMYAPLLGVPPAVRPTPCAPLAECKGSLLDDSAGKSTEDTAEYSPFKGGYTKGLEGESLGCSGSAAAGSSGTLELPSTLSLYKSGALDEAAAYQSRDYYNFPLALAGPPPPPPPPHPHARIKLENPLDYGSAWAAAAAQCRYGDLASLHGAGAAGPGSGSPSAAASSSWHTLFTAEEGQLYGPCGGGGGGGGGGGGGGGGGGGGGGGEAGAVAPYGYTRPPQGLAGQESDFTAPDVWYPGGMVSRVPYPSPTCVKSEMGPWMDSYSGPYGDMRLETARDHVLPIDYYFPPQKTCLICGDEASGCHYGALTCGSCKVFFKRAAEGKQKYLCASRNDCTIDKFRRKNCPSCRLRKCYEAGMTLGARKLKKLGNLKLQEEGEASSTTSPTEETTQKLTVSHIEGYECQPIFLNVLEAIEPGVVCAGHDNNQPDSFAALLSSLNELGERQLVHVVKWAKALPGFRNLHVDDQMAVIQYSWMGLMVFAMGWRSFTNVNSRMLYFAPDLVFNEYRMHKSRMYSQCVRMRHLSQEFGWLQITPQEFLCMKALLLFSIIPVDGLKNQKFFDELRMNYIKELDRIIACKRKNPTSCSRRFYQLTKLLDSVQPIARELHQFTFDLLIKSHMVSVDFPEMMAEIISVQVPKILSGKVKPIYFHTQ

O=c1[nH][nH]c(=O)c2cc([N+](=O)[O-])ccc12
not listed: [18] | [19]
inactive: all other assays above

CC[C@H]1OC(=O)[C@H](C)[C@@H](O[C@H]2C[C@@](C)(OC)[C@@H](O)[C@H](C)O2)[C@H](C)[C@@H](O[C@@H]2O[C@H](C)C[C@H](N(C)C)[C@H]2O)[C@](C)(O)C[C@@H](C)CN(C)[C@H](C)[C@@H](O)[C@]1(C)O
not listed: [4] | [9] | [13] | [19]
inactive: all other assays above

Oc1cccc2[nH]ccc12
not listed: [4]
inactive: all other assays above

CCCCCCC(O)CCCCCCCCCCC(=O)OC (configuration not stated)
not listed: [5] | [6] | [14] | [18] | [19]
inactive: all other assays above

CNCc1ccc(NC(=O)c2c[nH]c3c2C(=O)CCC3)cc1
not listed: [5] | [6] | [13] | [19]
inactive: all other assays above

COc1ccc(C(=O)NCc2ccc(OCCN(C)C)cc2)cc1OC
not listed: [7] | [8] | [13] | [18] | [19]
inactive: all other assays above

CSSc1ccoc1C
not listed: [5] | [6] | [8] | [15] | [19]
inactive: all other assays above

O=C(O)c1cc(Cl)cc(Cl)c1O
not listed: [3] | [5] | [6] | [18]
inactive: all other assays above
